Source: PubChem BioAssay (NCI)
The panel holds about 83,000 compounds, 20% with a hit somewhere; the sample as a whole holds those more often.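 Growth was measured after 48 h exposure to one concentration of compound in 96-well plates. Values under 10 count as active.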 Values without a mark were called inactive. Activity calls are given as the source filed them.

Key:
Assay in all cases: NCI-60 one-dose screen, 48 h (100 = growth as untreated, 0 = no growth, -100 = all killed)
Conditions in all cases: 10 µM unless noted
NCI-H23 lung = tested on: NCI-H23 lung
NCI-H226 lung = tested on: NCI-H226 lung
NCI-H322M lung = tested on: NCI-H322M lung
HOP-62 NSCLC = tested on: HOP-62 NSCLC
NCI-H460 lung = tested on: NCI-H460 lung
NCI-H522 lung = tested on: NCI-H522 lung
A549/ATCC NSCLC = tested on: A549/ATCC NSCLC
786-0 renal = tested on: 786-0 renal
COLO 205 colon = tested on: COLO 205 colon
DU-145 prostate = tested on: DU-145 prostate
K-562 leukemia = tested on: K-562 leukemia
MALME-3M melanoma = tested on: MALME-3M melanoma
MDA-MB-231 breast = tested on: MDA-MB-231 breast
RXF 393 renal = tested on: RXF 393 renal
SF-268 CNS = tested on: SF-268 CNS
SF-295 CNS = tested on: SF-295 CNS
SF-539 CNS = tested on: SF-539 CNS
UACC-257 melanoma = tested on: UACC-257 melanoma
M14 melanoma = tested on: M14 melanoma

Structure (SMILES) | growth (NCI-H23 lung) [%] | growth (NCI-H226 lung) [%] | growth (NCI-H322M lung) [%] | growth (HOP-62 NSCLC) [%] | growth (NCI-H460 lung) | growth (NCI-H522 lung) | growth (A549/ATCC NSCLC) [%] | growth (786-0 renal) | growth (COLO 205 colon) | growth (DU-145 prostate) | growth (K-562 leukemia) | growth (MALME-3M melanoma) [%] | growth (MDA-MB-231 breast) | growth (RXF 393 renal) [%] | growth (SF-268 CNS) [%] | growth (SF-295 CNS) | growth (SF-539 CNS) | growth (UACC-257 melanoma) | growth (M14 melanoma)
CCN1C(=O)C(C)C=C(C)C=C1C (configuration not stated) | 102 | 102 | 108 | 105 | 113% | 84.5% | 105 | 115% | 104% | 90.7% | 95.3% | 104 | 112% | 106 | 103 | 59.8% | 112% | 107% | 120%
CCN(CC)Cc1cc(Nc2ccnc3ccc(OC)cc23)ccc1O | 56 | 56.4 | 38.5 | 71.2 | 20.1% | -1.72% (active) | 22.5 | 18.2% | 78.2% | 40.5% | 12.7% | 75 | 58.8% | 48.9 | 53 | 79% | 64.7% | -17.7% (active) | 29.5%
Oc1c(C(Nc2cccc3ccccc23)c2ccccc2)ccc2cccnc12 (configuration not stated) | 41.8 | 50.6 | 37.2 | 52.2 | 5.7% (active) | 16.1% | 33.6 | -13.6% (active) | 38% | 35% | 11.6% | 31.7 | 17.8% | 69.4 | 23.4 | 7.99% (active) | 43.3% | 22.5% | 0.701% (active)
CC(SC(C)C(=O)N/N=C/c1cccc(Cl)c1)C(=O)N/N=C\c1cccc(Cl)c1 (configuration not stated) | 86.8 | 93.2 | 84.3 | 90.4 | 20.5% | 60% | 15.2 | 90.9% | 74.7% | 71.9% | 79.7% | 88.9 | 28.1% | 91.2 | 69 | 66.2% | 106% | 104% | 85.1%
O=C(CCCCCCN1CC(=O)N2[C@@H](c3ccc(Cl)c(Cl)c3)c3[nH]c4ccccc4c3C[C@H]2C1=O)NO | 54 | 84.8 | 53.5 | 54.1 | 39.1% | 17.8% | 79.9 | 71.8% | 58.9% | 56.7% | 17.9% | 40 | 44.4% | 36.5 | 74.7 | 61.8% | 52% | 65.5% | 50.6%
COc1cccc(N2CCN(c3ncnc4cc[nH]c34)CC2)c1 | 42.8 | 55.1 | 94 | 34.2 | 66.9% | 51.5% | 60.2 | 70.9% | 88.2% | 90.6% | 37.7% | 75.1 | 84.4% | 99.3 | 90.7 | 44.2% | 72.8% | 47.5% | 58.2%
COc1ccc(-c2cnc(-c3ccncc3-c3cccc(OC)c3)o2)cc1 | 19.4 | 15.3 | 56.3 | 26.3 | 7.36% (active) | -59.9% (active) | 30.7 | 24.8% | -44.1% (active) | 0.973% (active) | 7.13% (active) | 92 | -9.9% (active) | 43.1 | 18.2 | -8.54% (active) | -0.0741% (active) | 83.6% | 23.9%
Cc1c(C(=O)CCl)c(=O)n(-c2ccccc2)n1C | 72.7 | 104 | 101 | 105 | 81.2% | -34.4% (active) | 83.5 | 88.6% | 48.7% | 42.4% | 53% | 48.1 | 97.7% | 38.7 | 84.5 | 87.3% | 71.7% | 52.1% | 52.3%
